Results as given in PubChem BioAssay AID743379 (National Center for Advancing Translational Sciences (NCATS), 2014).
Activity calls are given as the source filed them. The call rests on the fitted dose curve.

molecular target: Phosphatidylinositol 5-phosphate 4-kinase type-2 beta (Homo sapiens) (UniProt P78356); assay: qHTS for Inhibitors of PI5P4K: PI5P4K-beta 32P-ATP TLC Secondary Assay for Probe SAR; conditions: recombinant PI5P4K-beta, 32P-ATP TLC lipid kinase assay
Text: In addition to finding PI5P, we discovered the type II phosphatidylinositol 5-phosphate 4-kinase (PI5P4K) family (alpha, beta, gamma isoforms) that catalyze the conversion of PI5P to PI(4,5)P2. Alternatively, PI(4,5)P2 can also be synthesized through phosphatidylinositol-4-phosphate (PI4P) by the type I phosphatidylinositol 4-phosphate 5-kinases (PI4P5K). These PI5P4K enzymes therefore represent one way by which cells can regulate endogenous PI5P levels and play important roles in insulin signaling and in stress responses. […] A qHTS PI5P4K-alpha ADP-Glo assay was developed to identify specific modulators of human PI5P4K, phosphatidylinositol-5-phosphate 4-kinase (Type II PIPK). To confirm that the active compounds and their analogs were true and selective inhibitors, a secondary Thin-layer Chromatography (TLC) assays against recombinant PI5P4K-alpha, PI4P5K-alpha or PI5P4K-beta that utilize a radioactively labeled ATP were developed. The data herein is the result of the PI5P4K-beta TLC assay. […]
The kinase reaction was carried out in a total of 50 microL of kinase buffer (50 mM HEPES pH 7.4 and 10 mM MgCl2) containing 20 microM of the lipids that were suspended by sonication. […] The radiolabeled product, PI(4,5)P2, was quantified with a phosphorimager (Molecular Dynamics, STORM840, GE Healthcare, Waukesha, WI, USA).

Phosphatidylinositol 5-phosphate 4-kinase type-2 beta (Homo sapiens), sequence (P78356 whole entry, looked up, canonical isoform): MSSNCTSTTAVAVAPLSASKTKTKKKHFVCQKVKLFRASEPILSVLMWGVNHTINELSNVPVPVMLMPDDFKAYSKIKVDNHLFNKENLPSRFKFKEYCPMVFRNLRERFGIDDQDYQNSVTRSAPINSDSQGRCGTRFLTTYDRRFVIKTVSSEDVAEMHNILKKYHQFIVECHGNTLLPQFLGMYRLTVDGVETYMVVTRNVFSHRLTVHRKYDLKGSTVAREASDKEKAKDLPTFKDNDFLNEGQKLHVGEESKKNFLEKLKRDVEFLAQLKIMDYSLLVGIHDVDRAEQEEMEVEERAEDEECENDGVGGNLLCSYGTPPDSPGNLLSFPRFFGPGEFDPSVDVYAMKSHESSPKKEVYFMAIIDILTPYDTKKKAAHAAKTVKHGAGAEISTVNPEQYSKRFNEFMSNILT

SMILES	Potency
O=C1Nc2ccc(C(=O)c3ccco3)cc2/C1=C/c1cc(Cl)c(O)c(Cl)c1	890 nM (active)
